The full ranking holds about 68,000 sequences; the median of “fluorescence intensity (a.u.)” is about 9,100, and the highest 2% start at about 16,000. The sample as a whole holds a higher share of the highest values than the screen did.

This passage reports binding signal results from article PMC7819943, “Rice protein-binding microarrays: a tool to detect cis-acting elements near promoter regions in rice”.

Sequence of OsWRKY34 (Q0JBA9 entry or part of it): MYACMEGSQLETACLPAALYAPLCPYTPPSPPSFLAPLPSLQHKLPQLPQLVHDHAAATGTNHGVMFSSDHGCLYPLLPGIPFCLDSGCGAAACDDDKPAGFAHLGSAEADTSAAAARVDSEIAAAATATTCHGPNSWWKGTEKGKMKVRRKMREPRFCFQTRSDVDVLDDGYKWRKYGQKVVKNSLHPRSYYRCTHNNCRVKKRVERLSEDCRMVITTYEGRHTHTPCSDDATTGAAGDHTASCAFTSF

This assay concerns the target OsWRKY34 (Oryza sativa, UniProt Q0JBA9 1-250). Briefly: protein-binding microarray (RPBM); PBS, 2% BSA, 51.3 ng/ul salmon testes DNA, 50 uM zinc acetate, 200 nM TF, 25 C, 1 h; high values mean tight binding. To be noted: protein: recombinant; tags: N-terminal polyhistidine and DsRed monomer fusion (pET32a); label: CyDye5-dUTP incorporated in the synthesized complementary strand; 3' TTTTT single-stranded linker to array surface; dsDNA, one strand shown. The procedure, abridged:
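Ni–NTA purification followed expression in E. coli BL21-CodonPlus of transcription factors fused N-terminally to a polyhistidine tag and DsRed. At 200 nM in PBS with 2% BSA, salmon testes DNA and 50 µM zinc acetate, the protein was incubated for 1 h at 25 °C with a custom Agilent array that had been primer-extended with Cy5-dUTP and blocked with 2% BSA. After washing, the array was read on an Axon 4000B scanner. The binding signal is per-feature fluorescence intensity in arbitrary units.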
Turning to “ATAGATGACGCCGTTGATTTTTTCTCATATGTTTGACCATCGGAGTCACCTAGTGCAG”, the binding signal was 11600 fluorescence intensity (a.u.).
Under “GAGTGTATTTCATCTCAAGTTAGCATGCGAGTTTTTTTTACGGAGTCACCTAGTGCAG” stands 8210 fluorescence intensity (a.u.); under “GGGGCGCCGGGAAGGAGGGCGCTGTGTGGGAGGGAGGGAGCGGAGTCACCTAGTGCAG”, 17100 fluorescence intensity (a.u.); under “ATTTCTTACGTTGTTGCAGCTTTGTTTTTTTTGCTTATTTCGGAGTCACCTAGTGCAG”, 14900 fluorescence intensity (a.u.).
Under “ATTTTGATTTTTGCAATCACCACCCCGCGCGGCGCAAACACGGAGTCACCTAGTGCAG” stands 8880 fluorescence intensity (a.u.).
For “GGTGGGTGTTTTAATGTGACATGATATTTGTGGTTGGGTTCGGAGTCACCTAGTGCAG” the value was 21700 fluorescence intensity (a.u.).
With “ATATCCCTTCTCTTCCCTCATCTCTCCACCTCTTCCATCTCGGAGTCACCTAGTGCAG”, the binding signal is 8890 fluorescence intensity (a.u.).
“GATTTTTAGTGAATATAATGAAATTTCATAGGGGAGGGGCCGGAGTCACCTAGTGCAG”: the binding signal is 8930 fluorescence intensity (a.u.).
Under “ACACTCTGCTGCATCTCTTATCCCTTCATCTCGGTCTTAACGGAGTCACCTAGTGCAG” stands 16600 fluorescence intensity (a.u.); under “AAGAGTACGGGTGGGGATGCTTTGGAGTTCACTCCAACTCCGGAGTCACCTAGTGCAG”, 10300 fluorescence intensity (a.u.).
Under “CCTCCGCTTCTTCGCCGCCGCCGCCATCCCGCCCTAGCGACGGAGTCACCTAGTGCAG” stands 9070 fluorescence intensity (a.u.); under “GATGTGGATTTGGGATGTTAATTTGATTTGGGATTTGGGGCGGAGTCACCTAGTGCAG”, 10600 fluorescence intensity (a.u.).
For “TACTTGGTGCAGTGTTGAGCCTTGTTTTACAATAAATTTTCGGAGTCACCTAGTGCAG”, the binding signal was 8100 fluorescence intensity (a.u.).
For “ATGGGAGGTGGGTGGTACCGTGGTGGTGGTCGCAGATCTGCGGAGTCACCTAGTGCAG” the value was 27200 fluorescence intensity (a.u.); for “GATCAGAGATGAGGGCGGGCGGGTTGACTGGGAGAGTAGACGGAGTCACCTAGTGCAG”, 20500 fluorescence intensity (a.u.).
For “CTCTCTCTCTCTCTGCAGCTAGGCCATATGCATCTCTCCTCGGAGTCACCTAGTGCAG”, the binding signal is 9070 fluorescence intensity (a.u.).
Under “TATATACTCCCTCCATATTTTAATGTATGACGCCGTTGACCGGAGTCACCTAGTGCAG” stands 9880 fluorescence intensity (a.u.); under “ATCCCGGCCTGCTCTTGCGCTTTGACTTTTTGTAGAGTTTCGGAGTCACCTAGTGCAG”, 18200 fluorescence intensity (a.u.); under “CTTCCTAACGTTCATATCTCTGTGTTTTTAGTGTGTCATACGGAGTCACCTAGTGCAG”, 9860 fluorescence intensity (a.u.).
For the sequence “GCCGTTAACTTTTTTAAATATGTTTGACCGTTCGTCTTATCGGAGTCACCTAGTGCAG”, the binding signal was 10800 fluorescence intensity (a.u.).
As for “AGCGCTACTCCACATCTGTTTGCTCGTGCTCTCCGGATCTCGGAGTCACCTAGTGCAG”, the binding signal is 8550 fluorescence intensity (a.u.).
For “CATATTATAAGTCGTTTTGACTTTTTTTTCTTAGTCAATCCGGAGTCACCTAGTGCAG” the value was 12100 fluorescence intensity (a.u.); for “TTTTCTCACCACTCTCTCTTTCGTGTTCTCTCTCTCTTGTCGGAGTCACCTAGTGCAG”, 12500 fluorescence intensity (a.u.).
For “CAGTAACAATCACTCATTCTCAGTATCTGCTACTCCTCTACGGAGTCACCTAGTGCAG”, the binding signal was 8710 fluorescence intensity (a.u.).
For “TCTCTTTCTCTCGCTTTCTTTTTGCATAGTTTTCTTCATGCGGAGTCACCTAGTGCAG” the value was 8700 fluorescence intensity (a.u.); for “CCCTCCTTCCCTTTTAGTGGGTCTGTTTTCTTGGAGCGCGCGGAGTCACCTAGTGCAG”, 8600 fluorescence intensity (a.u.); for “GCGGGGTGCGAGTGGATGGGTGGGCGTAGCGCGTGTCGTGCGGAGTCACCTAGTGCAG”, 10400 fluorescence intensity (a.u.).
For “CTATTATCTCCAGGGTGGGGTGGGGCCCATACGGCCAGGACGGAGTCACCTAGTGCAG” the value was 10400 fluorescence intensity (a.u.).
Consider “CCCACGCGCCCACTTTGACCGACCCATCGATCGATCACGACGGAGTCACCTAGTGCAG”, for which the binding signal was 14300 fluorescence intensity (a.u.).
Take “AGAGATGGTAGTGGTAAAGCGGAGGAGGGGTGGGGTGTTGCGGAGTCACCTAGTGCAG”: the binding signal was 16700 fluorescence intensity (a.u.).
For “TGTGTCATCTTGTCTATGGTAGTTCAGCAATCCTCTGCTTCGGAGTCACCTAGTGCAG” the value was 8890 fluorescence intensity (a.u.); for “CCATCCACGCGACGCGGCACAACCTCCCGCGCCCAACACACGGAGTCACCTAGTGCAG”, 8760 fluorescence intensity (a.u.).
With “TTTTGGTGGGTGGGTTTGGGACGTTGGATTGGTGGTGGACCGGAGTCACCTAGTGCAG”, the binding signal was 12600 fluorescence intensity (a.u.).
For “GATCCTATCATTTTCAACGATGTTAAATCGTCACAGGCTTCGGAGTCACCTAGTGCAG” the value was 8310 fluorescence intensity (a.u.); for “CGGGGCGTGAGGGGTTATGAGTATATTTGTATTTTTTTTTCGGAGTCACCTAGTGCAG”, 18400 fluorescence intensity (a.u.); for “ACGCGCGGCCTAGTTGTGTGTGGGTGTGTGAGGTGAGGGGCGGAGTCACCTAGTGCAG”, 11000 fluorescence intensity (a.u.).
In the case of “CCTAGCCCTAATTGATCCTTGCCTCGATGTTTTCCCTCCGCGGAGTCACCTAGTGCAG”, the binding signal is 10100 fluorescence intensity (a.u.).
Under “CACCATTGACTTTTTAGCACATGTTTGACCGTTCGTCTTACGGAGTCACCTAGTGCAG” stands 14800 fluorescence intensity (a.u.).
Turning to “CTCCATCCGTTTTAAAATGTTTGACACCGTTGACTTTTTACGGAGTCACCTAGTGCAG”, the binding signal is 27300 fluorescence intensity (a.u.).
For “ACACTCTATTAAGAGGATCCGTTTCATTTTTTGTTCCATCCGGAGTCACCTAGTGCAG” the value was 8760 fluorescence intensity (a.u.); for “CTTGCACGCGACGGCCTGGCATTTGTGTACGGCACCGCCCCGGAGTCACCTAGTGCAG”, 8030 fluorescence intensity (a.u.); for “CAAGATGGGTCGGGTTGGGTGGGGTTACTCGCACTAGCACCGGAGTCACCTAGTGCAG”, 22300 fluorescence intensity (a.u.).
For “ACGAATGGTCAAACATGTGAGGAAAAGTCAACGGCGTCATCGGAGTCACCTAGTGCAG” the value was 13400 fluorescence intensity (a.u.); for “CTGAACTCTCTCTCGCTCTCCGGCTCTCTGTATTCCTTCACGGAGTCACCTAGTGCAG”, 19800 fluorescence intensity (a.u.).
Regarding “AAACAATCCGACGGCCCGTATTCCGTGGTCCACGGCCACGCGGAGTCACCTAGTGCAG”, the binding signal was 9020 fluorescence intensity (a.u.).
Under “AACTATTTTTTTATGGGTTTGTTGTGTAGATCATGTAGCACGGAGTCACCTAGTGCAG” stands 11100 fluorescence intensity (a.u.); under “CTCCCTCGTCTTTCTGCTGGCCACCACCCTCCCCGTCTTCCGGAGTCACCTAGTGCAG”, 12300 fluorescence intensity (a.u.); under “GCCTGCGCCGATCCCCATCCATTCCGCGAGCGAGCGAGTGCGGAGTCACCTAGTGCAG”, 8160 fluorescence intensity (a.u.).
“TAACAGTTGACACAGGGAGCGGAGGGGCAGCTTGGTCATTCGGAGTCACCTAGTGCAG”: the binding signal was 8420 fluorescence intensity (a.u.).
With “TGGTTTTTCATTTTGTGTGCGTGTGCACGTTTGTGTGGGGCGGAGTCACCTAGTGCAG”, the binding signal was 12700 fluorescence intensity (a.u.).
Regarding “GATTTAGCCAGTATAATTTGGCTTCTTACCTATCCATTTTCGGAGTCACCTAGTGCAG”, the binding signal is 9130 fluorescence intensity (a.u.).
For “ATGTTTGACACCGTTGATTTTTTAACACATGTTTGACCGTCGGAGTCACCTAGTGCAG” the value was 9910 fluorescence intensity (a.u.); for “CTCTTGGCGATTTGCGGAAGTTGTTGTTGTCCCCTTGCTCCGGAGTCACCTAGTGCAG”, 8060 fluorescence intensity (a.u.); for “CCTCCGTTTCTATATATTTAATATTGTTGACTTTTTAGCACGGAGTCACCTAGTGCAG”, 12000 fluorescence intensity (a.u.).
